# Bioassay records deposited in PubChem by Sanford-Burnham Center for Chemical Genomics.
# TROY NFkB inh – inhibitors of TROY-dependent NF-kB signaling. AID 1347056. inhibition, % at 10 µM. Q293 LMP1-TROYcd NF-kB luciferase reporter, 4 h. hit rate 0.98% among 360,000;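 active = compounds whose plate-normalised and pattern-corrected inhibition of the luciferase reporter signal at the single screening dose is 50% or more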
# TWEAK-Fn14 inh – TWEAK-Fn14 signaling inhibition | TWEAK-stimulated Fn14 reporter cells, luciferase luminescence, 8 h | inhibition, % at 10 µM | hit rate 2% among 360,000 | AID 1159606; in the data active = inhibition above about 50%
# HIF-2a block – inhibitors of HIF-2a; inhibition, % at 18.8 µM; AID 624352; 786-0 RCC cells HIF-2a reporter, luciferase luminescence, overnight; hit rate 0.72% among 360,000;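 active = inhibition of the luminescence signal of 40% or more relative to plate controls, in a single-dose primary screen at 18.75 µM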
# Peg3 promoter – reduces Peg3 promoter-driven luciferase expression in HeLa; HeLa PEG-Prom luciferase reporter, luminescence, overnight; hit rate 1.7% among 360,000; inhibition, % at 20 µM; AID 588405;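 active = inhibition of at least 50% at 20 µM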
# KKLEB cytotox – counter-screen for CF NF-kB inhibitors: cytotoxicity; KKLEB CF airway cells viability, ATPlite luminescence, overnight; active compounds read low; cells stimulated with P. aeruginosa culture filtrate; activity change (cytotoxicity), % at 5 µM; hit rate 0.36% among 360,000; AID 602141;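 active = corrected activity change at or below -50% at 5 µM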
# CF NFkB inh – blocks PAF-induced NF-kB reporter in cystic fibrosis cells; KKLEB NF-kB-GFP reporter, GFP fluorescence overnight; inhibition, % at 5 µM; hit rate 0.86% among 360,000;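 active = at least 50% inhibition at 5 µM, scaled per plate between neutral and stimulator controls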;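 note: PAF is a Pseudomonas aeruginosa culture filtrate used as stimulus; plate controls were PAF-stimulated DMSO wells for no effect and unstimulated DMSO wells for full effect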
# * = called active by the depositor; x = not tested or not shown. An excerpt weighted towards active compounds, which were near 3.9% of everything screened.
SMILES,TROY NFkB inh,TWEAK-Fn14 inh,HIF-2a block,Peg3 promoter,KKLEB cytotox,CF NFkB inh
COc1ccc(NC(=O)Nc2ccc3c(c2)C(=O)N([C@H](C)CO)C[C@H](C)[C@@H](CN(C)Cc2ccc(Cl)c(Cl)c2)OCCCC[C@@H](C)O3)cc1,19,14,-12,86*,-3,22
CCCCNC(=S)N1CCN(CC)CC1,-26,7,18,1,17,-4
ClC(Cl)(Cl)c1nc2ccccc2n2nncc12,12,7,32,79*,-9,11
Cc1cccc(-c2cc(C(=O)Nc3sc(C)c(C)c3C(N)=O)c3ccccc3n2)c1,30,5,-6,5,-11,-2
CCOc1ccc(N(C(C)C(=O)NC2CCCCCC2)S(C)(=O)=O)cc1 (configuration not stated),-20,91*,4,11,-7,-9
O=C(Nc1ccc(Cc2ccncc2)cc1)C1CCC(N2C(=O)C3C4C=CC(C5CC45)C3C2=O)CC1 (configuration not stated),53*,47,17,40,-3,8
O=C(CSc1nc2ccccc2s1)NCc1ccc2c(c1)OCO2,11,62*,-7,4,-2,1
Cc1ccc2nc3n(c(=O)c2c1)-c1cc2ccccc2cc1C(=O)NC3Cc1ccc(O)cc1 (configuration not stated),34,26,10,69*,-7,-22
CCCCC[C@@H]1C=C(C(=O)O)[C@H](c2ccc(OC)c(OC)c2)N1S(=O)(=O)c1ccc(C)cc1,5,5,9,0,0,-12
Cc1ccc(C2(c3noc(CN(C)Cc4ccccn4)n3)CCCC2)cc1,10,11,4,23,-1,-1
CC(=O)c1ccc(Nc2nc(C(N)Cc3ccc(C(F)(F)F)cc3)cs2)cc1 (configuration not stated),17,-1,6,45,-10,-4
COc1ccccc1C1CC(c2cccs2)=Nc2ccccc2S1 (configuration not stated),-15,-7,-119,-29,-19,-11
COc1ccccc1Cc1c(-c2ccc(Cl)cc2)nc2c(C)cc(Br)cn12,25,60*,-51,48,-26,48
N=c1sccn1CC(=O)Nc1ccc([N+](=O)[O-])cc1Cl,3,6,11,-10,-7,10
Fc1ccc(CSc2nncn2NCc2ccccc2)cc1,49,77*,2,-1,-4,-9
C(=C\c1nc2ccccc2[nH]1)/c1ccccc1,34,75*,-6,-91,16,5
C=C(C)CNC(=S)Nc1sc2c(c1C(=O)OCC)CC(C)(C)OC2,-8,-20,7,-8,-3,1
S=C(Nc1ccc(N2CCOCC2)cc1)Nc1ccc2snnc2c1,76*,73*,-19,-11,6,-5
COc1ccccc1NS(=O)(=O)c1cccc(C(=O)OCc2nc3ccccc3s2)c1,68*,58*,-110,-49,-1,-11
Cc1ccccc1Nc1nc(N)nc(CSc2nc3ccccc3s2)n1,-20,-17,-35,-37,-4,-8
Brc1ccccc1OCCNCc1ccccc1,-25,-19,-97,-64,5,4
O=C1N/C(=C/c2cccn2-c2ccccc2)C(=O)N1Cc1ccc(F)cc1,0,1,8,12,-12,12
Oc1ccc(C[C@H]2CNC(=S)N2CC2CCCN2C[C@H](Cc2ccccc2)N2C[C@H](Cc3ccc(O)cc3)N(CCc3ccccc3)C2=S)cc1 (some centres not stated),12,58*,-47,68*,-2,41
CCOC(=O)c1c2c(n(-c3ccc(OC)cc3)c1C)C(=O)C(=O)c1ccccc1-2,61*,107*,83*,102*,-91*,82*
CCOc1ccc(-c2ccc(/C=C3/C(=N)N4C=CSC4=NC3=O)o2)c([N+](=O)[O-])c1,10,26,1,33,-42,29
SMILES,TROY NFkB inh,TWEAK-Fn14 inh,HIF-2a block,Peg3 promoter,KKLEB cytotox,CF NFkB inh
O=C(Nc1ccccc1NC(=O)c1c(F)c(F)c(F)c(F)c1F)c1c(F)c(F)c(F)c(F)c1F,9,-9,14,68*,-4,10
Cc1ccc2nc(-c3ccc(NC(=S)NC4CC(C)(C)NC(C)(C)C4)cc3)sc2c1,-5,27,-195,105*,-44,38
Cc1cc(C(O)c2ncc(-c3ccccc3)[nH]2)ccc1F (configuration not stated),-19,-13,-44,-7,-1,-12
Cc1ccc2cc(/C=N/NC(=O)c3ccccc3O)c(Cl)nc2c1,65*,3,-7,-5,-6,-4
CC(CCN1CCOCC1)c1ccccc1 (configuration not stated),5,60*,15,3,-2,3
CCC(C)Sc1nc2c(cnn2-c2ccc(C)c(C)c2)c(=O)[nH]1 (configuration not stated),9,-40,6,10,-12,30
NC(=O)c1ccc2nc(NC(=O)c3ccc(N)cc3)sc2c1,-29,-7,-144,-79,-1,-4
S=C1NCN(Cc2cccnc2)CN1Cc1ccccc1,9,2,12,14,-8,18
CC(=O)c1cccc(NC(=O)C(NC(C)C)c2ccccc2)c1 (configuration not stated),-33,16,6,3,5,1
Cc1ccc(CN2CCC(n3nccc3NC(=O)c3ccc4c(c3)OCO4)CC2)o1,-8,-1,1,-4,-3,-3
NC(Cc1ccc(F)cc1)c1csc(NC(=O)NC(c2ccccc2)c2ccccc2)n1 (configuration not stated),23,12,-17,96*,-31,31
CCN1CCN(c2ccc(S(=O)(=O)N3CCCCC3)cc2NC(=O)/C=C/c2cc(OC)ccc2OC)CC1,10,2,3,101*,-9,-4
COc1ccccc1CNC(=O)c1oc2ccc(S(=O)(=O)N3CCOCC3)cc2c1C,-2,52*,8,21,-29,24
COc1cc(C=C2CCCC(=Cc3ccc(OCC4CO4)c(OC)c3)C2=O)ccc1OCC1CO1 (configuration not stated),-4,73*,13,93*,-45,86*
O=C(CC[C@H]1O[C@@H](n2ccc(=O)[nH]c2=O)[C@H](O)[C@@H]1O)N[C@@H](Cc1ccccc1)C(=O)NCC1CCCO1 (some centres not stated),54*,-5,10,-4,11,-2
CCCc1ccc(Oc2c(-c3ccc(O)c(C)c3O)n[nH]c2C)cc1,1,-5,15,3,2,-15
CCOc1ccc(/C=C/C(=O)Nc2ccc(C(N)=O)cc2)cc1OC,6,-9,4,1,-10,-8
COc1cccc(C(=O)NCCC2=CCCCC2)c1,-3,51*,-91,-158,2,12
Cc1[nH]n(-c2ccccc2)c(=O)c1N=Nc1nccs1,-22,14,-108,-15,-5,6
c1ccc(-c2csc3ncnc(NCC4COc5ccccc5O4)c23)cc1 (configuration not stated),59*,91*,7,27,-16,28
